Compound activity from PubChem.
An excerpt weighted towards active compounds, which were near 3.7% of everything screened.
HTT cytoprotect: qHTS Multiplex Assay to Identify Dual Action Probes in a Cell Model of Huntington: Cytoprotection (ATP); Potency, µM (titrated, usually from 56.4 µM), inactives show cytoprotection (ATP increase), actives largely listed as activators; AID 1471, 2008; PC12 HTT-Q103 induced, cytoprotection, ATP luminescence, 40 h; 0.14% of 230,000 active; also: % of control where 0% means no effect; nearly all actives have a fitted effect of over 45% in size
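Stable PC12 Q103-GFP cells in serum-supplemented, phenol red-free DMEM; induction by tebufenozide at 100 nM final; compound dose series; cell viability quantified luminescently from ATP.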
Tau fibril FP: qHTS for Inhibitors of Tau Fibril Formation, Fluorescence Polarization; AID 1468, 2008; K18 P301L tau heparin fibrillization, Alexa594 FP, 6 h; 0.39% of 280,000 active; Microtubule-associated protein tau (Homo sapiens), P10636; Potency, µM (series often up to 57.7 µM), inactives show at the highest dose activity, negative = inhibition, most hits filed as inhibitors; also: % is scaled to controls: 0 for no effect and ±100 for the full control effect; nearly all actives have a fitted effect of over 55% in size
Target sequence (P10636 561-689 P618L limits assumed): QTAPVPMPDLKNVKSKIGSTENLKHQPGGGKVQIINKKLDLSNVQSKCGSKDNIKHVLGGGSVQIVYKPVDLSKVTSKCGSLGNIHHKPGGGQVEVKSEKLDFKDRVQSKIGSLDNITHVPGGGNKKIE
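Compound effects on tau fibrillization are measured by Alexa 594 fluorescence polarization (ex 555, em 632 nm). K18 P301L tau is used at 15 uM with 0.24 uM labeled tracer, and 20 uM heparin induces aggregation over 6 hr at 37 C.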
HTT aggregate: qHTS Multiplex Assay to Identify Dual Action Probes in a Cell Model of Huntington: Aggregate Formation (GFP); Potency, µM (doses to about 46.1 µM), for inactives: top-dose activity change, negative = inhibition, most hits filed as inhibitors; AID 1688, 2009; PC12 HttQ103-GFP aggregates, Acumen cytometry, 40 h; 1.1% of 220,000 active; also: % is scaled to controls: 0 for no effect and ±100 for the full control effect; nearly all actives have a fitted effect of over 60% in size
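PC12/HTTQ103-GFP, ecdysone-inducible; teb 100 nM; cpd qHTS titration; GFP aggregates read on laser cytometer, Ex 488/Em 500-530 nm.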
Tau fibril ThT: qHTS for Inhibitors of Tau Fibril Formation, Thioflavin T Binding; recombinant tau K18 P301L, heparin-induced fibrillization, ThT fluorescence; Potency, µM (top dose mostly 57.4 µM), for the others: top-dose activity, negative = inhibition, usual class: inhibitors; 2.1% of 270,000 active; AID 1460, 2008; also: % is scaled to controls: 0 for no effect and ±100 for the full control effect; nearly all actives have a fitted effect of over 55% in size
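Recombinant human tau K18 fragment […] carrying P301L, 15 uM unlabeled plus 0.24 uM Alexa 594-labeled, was fibrillized with 20 uM heparin in 100 mM sodium acetate pH 7 for 6 hr at 37 C; 30 uM ThT fluorescence read after 1 hr.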
Tau fluor counter: Counterscreen qHTS for Inhibitors of Tau Fibril Formation, Fluorescence Polarization. tau K18 P301L Alexa594 fluorescence, heparin fibrillization. Potency, µM (top dose mostly 57.7 µM), without a hit: top-dose activity change, negative = decrease. 0.93% of 280,000 active. AID 1463, 2008; also: % is scaled to controls: 0 for no effect and ±100 for the full control effect; nearly all actives have a fitted effect of over 55% in size
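Human tau K18 P301L (15 uM unlabeled, 0.24 uM Alexa 594-labeled) in 100 mM sodium acetate pH 7 with 20 uM heparin, 6 hr at 37 C. ThT 30 uM added, 1 hr ambient; Alexa 594 FP and total fluorescence read at 555/632 nm.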
An asterisk follows results filed as active; u = inconclusive; x = no result shown; [ ] = dose if it differs, or a comment. Calls follow the shape of the dose curve; as a rule, active = well fitted curve in the direction sought with a large enough effect; inconclusive = small, poorly fitted or top-dose-only effect, or another doubt; inactive = no such curve, though single readings can be large; an effect the other way counts as inactive or inconclusive. Potency is read from the fitted curve at half-maximal effect.

SMILES	HTT cytoprotect	Tau fibril FP	HTT aggregate	Tau fibril ThT	Tau fluor counter
COc1ccc(NC(=O)Cn2c(=O)n(Cc3ccccc3OC)c(=O)c3cccnc32)cc1Cl	x	25.1µM*	x	20.3%	-26.7%
O=C(Nc1cccc(N=Cc2cc(Br)cc(Br)c2O)c1)c1ccco1	-8.5%[10 µM]	u	18.8%	14.1µM*	-22.0%
C/C(=N\Nc1nc2ccccc2[nH]1)c1cc2ccccc2o1	-43.2%[10 µM]	u	-32.0%	14.1µM*	u
CCOC(=O)CN1C(=O)S/C(=C/C=C/c2ccc(N(C)C)cc2)C1=O	-51.1%[10 µM]	u	u	2.24µM*	0.1%
N#Cc1c(/N=C/c2ccco2)sc2c1CCC2	5.0%	-5.2%	-7.7%	u	-16.3%
C/C=C/c1ccc2oc(-c3ccc(O)cc3)c(C)c2c1	-19.5%	u	x	17.8µM*	14.1µM*[quencher]
Cc1c(/C=N/NC(=O)CNc2ccccc2)c2ccccn2c1C(=O)c1ccc(Cl)cc1	27.7%[10 µM]	u	u	u	u
Oc1ccccc1C1CC(c2cccs2)=NC(c2cccc(Br)c2)N1 (stereo not given)	-46.7%	8.6%	11.2µM*	u	u
COc1cc(/C=N/Nc2nc3ccccc3s2)ccc1OC(=O)c1ccccc1F	4.6%[1.9 µM]	11.8%	-13.7%	u	7.08µM*[quencher]
CCOC(=O)c1cccc(Nc2ccc3cc(S(=O)(=O)N4CCCCC4)ccc3n2)c1	x	u	x	u	11.2µM*[quencher]
O=C(NC(=S)Nc1ccc(N2CCOCC2)cc1)c1ccccc1	-17.9%	5.0%	22.0%	u	u
COc1ccc(NC(=O)Cn2ccn(-c3ccc(F)c(F)c3)c(=O)c2=O)cc1Cl	x	-7.3%	x	u	u
O=C(Nc1ccc(S(=O)(=O)N2CCCCC2)cc1)c1ccccc1Cl	-4.4%	0.6%	-15.2%	-14.2%	-24.9%
CCOc1ccc(OCC)c(NC(=O)CCc2c(C)nc3c(c2C)c(=O)n(C)c(=O)n3C)c1	x	3.5%	x	3.3%	-3.9%
COc1ccc2cc(CNc3ccc(C)cc3)c(=O)n(CC(=O)Nc3ccc(OC)c(Cl)c3)c2c1	x	u	x	2.8%	u
CCOc1ccc(C(C)NC(=S)NC2CCCCC2)cc1 (stereo not given)	8.6%[10 µM]	3.4%	0.562µM*	-5.1%	-16.9%
COc1ccc(C(=O)NCC(c2cccnc2)N2CCc3ccccc3C2)cc1OC (stereo not given)	x	-11.0%	x	u	-29.7%
Cc1ccc(C)c(NC(=O)/C(C#N)=C/c2ccc(C(C)C)cc2)c1	x	-2.4%	x	-14.6%	-9.3%
CC(=O)Nc1ccc(S(=O)(=O)N(C)c2ccccc2)cc1	-7.4%	-3.0%	3.4%	-6.3%	-6.6%
CC(=O)/C(N)=N/Nc1cccc(Cl)c1	11.1%[10 µM]	15.8%	9.8%	u	u
CN1CCN(Cc2nc3cccc4c3c([n+]2[O-])-c2ccccc2-4)CC1	4.9%[10 µM]	x	x	x	x
CNc1nc(SCc2ccccc2Cl)nc2c1CCCC2	-22.0%[10 µM]	-2.8%	10µM*	-10.0%	-25.3%
CCCc1cc(-c2[nH]ncc2-c2ccc(C(=O)OCC)o2)c(O)cc1O	3.6%	u	-8.3%[9.22 µM]	-14.4%	14.1µM*[quencher]
Cc1ccc(C(C)C)cc1NC(=O)Nc1ccc([N+](=O)[O-])cc1	8.7%[10 µM]	31.6µM*	0.4%[9.22 µM]	u	7.94µM*[quencher]
COc1ccc(NC(=O)c2sc3nc4c(cc3c2N)CN(C(C)C)CC4)c(OC)c1	x	u	x	12.6µM*	14.1µM*[quencher]
SMILES	HTT cytoprotect	Tau fibril FP	HTT aggregate	Tau fibril ThT	Tau fluor counter
CC(C)N1CCc2c(sc(NC(=O)c3cc4cc([N+](=O)[O-])ccc4s3)c2C(N)=O)C1	-35.0%	-2.2%	6.9%[9.22 µM]	3.98µM*	u
Oc1c(Cl)cc(Cl)cc1C=Nc1ccc(Br)cc1	-27.6%	-4.0%	9.1%	u	-7.6%
C[C@@]12CC[C@@H]3[C@H](CCC4=CC(=O)CC[C@]43C)[C@@H]1CC[C@@H]2C(=O)COS(=O)(=O)c1ccc(Br)cc1	-15.6%[10 µM]	x	x	x	x
Fc1ccc(C(NCCc2ccc(Cl)cc2)c2nnc(-c3ccccc3Cl)o2)cc1 (stereo not given)	x	-11.1%	x	u	-24.4%
Nc1ccccc1Sc1nc2ccccc2[nH]1	-17.2%	u	-2.9%	28.2µM*	28.2µM*[quencher]
CCOC(=O)C1=C(CSc2nc3c(cc2C#N)CN(C)CC3)OC(N)=C(C#N)C1c1ccc(Cl)cc1 (stereo not given)	-8.9%	-16.0%	9.7%	20µM*	u
COCCn1nc2cc(C(=O)NCC34CC5CC(CC(C5)C3)C4)ccc2c1OC	2.9%	2.4%	17.9%	-1.6%	-0.5%
CCCCN(C)S(=O)(=O)c1ccc(C(=O)Nc2nnc(CSC)o2)cc1	-66.3%	-2.4%	8.91µM*	-9.6%	-4.3%
CC(=O)Nc1ccc(NC2=C/C(=N/S(=O)(=O)c3cccs3)c3ccccc3C2=O)cc1	x	u	5.62µM*	u	5.01µM*[quencher]
Cc1[nH]nc2c1/C(=N/O)CC(c1ccccc1)C2 (stereo not given)	-31.5%	-14.5%	12.6µM*	1.8%	-0.4%
COc1ccccc1Nc1nc(-c2sc(NC(=O)CC(C)C)nc2C)cs1	-49.2%	4.7%	26.3%	u	u
COc1ccc2[nH]cc(CCNc3ncnc4ccc(-c5ccccc5C#N)cc34)c2c1	-55.5%	13.6%	x	u	14.1µM*[quencher]
COc1ccc(OCC(O)CNc2ccc(Br)cc2)cc1 (stereo not given)	-19.5%	14.0%	u	u	17.8µM*[quencher]
Nc1cc(C(=O)O)c(O)c(S(=O)(=O)O)c1	-3.9%	x	x	x	x
O=S(=O)(O)CCCc1cccc2ccccc12	10.6%[10 µM]	x	x	x	x
O=C(c1cc(O)c(O)c([N+](=O)[O-])c1)c1ccccc1F	0.6%[1.9 µM]	3.9%	x	u	-20.5%
CC1(C)CC(=O)C2=C(C1)NC(SCC(=O)Nc1ccccc1)=C(C#N)C21CCCCC1	-14.6%	u	-19.8%	6.2%	u
CC(C)(C)NC(=O)c1cccc(NC(=O)c2ccco2)c1	20.4%[10 µM]	-2.0%	0.1%	3.6%	-0.1%
COc1ccc(-c2nsc(NC(=O)COc3ccc(C)c(C)c3)n2)cc1	x	-14.1%	x	-5.8%	u
N#C/C(=N\Nc1cccc(Cl)c1)C(=O)c1ccccc1	-66.5%	10.9%	3.55µM*	10µM*	u
